Laboratory results published in ChEMBL document CHEMBL1961873, “Compounds: GSK PKIS; Assays: Nanosyn kinase panel” (2012).

Key:
[1] = target: Platelet-derived growth factor receptor beta (Homo sapiens) (UniProt P09619); details: at 1 µM;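 further: each value is a mean percent inhibition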
[2] = target: Tyrosine-protein kinase FRK (Homo sapiens) (UniProt P42685); details: at 0.1 µM
[3] = target: Tyrosine-protein kinase FRK (Homo sapiens) (UniProt P42685); details: at 1 µM
[4] = target: Protein-tyrosine kinase 2-beta (Homo sapiens) (UniProt Q14289); details: at 0.1 µM
Sequence of Protein-tyrosine kinase 2-beta (Homo sapiens) (Q14289 whole entry, looked up): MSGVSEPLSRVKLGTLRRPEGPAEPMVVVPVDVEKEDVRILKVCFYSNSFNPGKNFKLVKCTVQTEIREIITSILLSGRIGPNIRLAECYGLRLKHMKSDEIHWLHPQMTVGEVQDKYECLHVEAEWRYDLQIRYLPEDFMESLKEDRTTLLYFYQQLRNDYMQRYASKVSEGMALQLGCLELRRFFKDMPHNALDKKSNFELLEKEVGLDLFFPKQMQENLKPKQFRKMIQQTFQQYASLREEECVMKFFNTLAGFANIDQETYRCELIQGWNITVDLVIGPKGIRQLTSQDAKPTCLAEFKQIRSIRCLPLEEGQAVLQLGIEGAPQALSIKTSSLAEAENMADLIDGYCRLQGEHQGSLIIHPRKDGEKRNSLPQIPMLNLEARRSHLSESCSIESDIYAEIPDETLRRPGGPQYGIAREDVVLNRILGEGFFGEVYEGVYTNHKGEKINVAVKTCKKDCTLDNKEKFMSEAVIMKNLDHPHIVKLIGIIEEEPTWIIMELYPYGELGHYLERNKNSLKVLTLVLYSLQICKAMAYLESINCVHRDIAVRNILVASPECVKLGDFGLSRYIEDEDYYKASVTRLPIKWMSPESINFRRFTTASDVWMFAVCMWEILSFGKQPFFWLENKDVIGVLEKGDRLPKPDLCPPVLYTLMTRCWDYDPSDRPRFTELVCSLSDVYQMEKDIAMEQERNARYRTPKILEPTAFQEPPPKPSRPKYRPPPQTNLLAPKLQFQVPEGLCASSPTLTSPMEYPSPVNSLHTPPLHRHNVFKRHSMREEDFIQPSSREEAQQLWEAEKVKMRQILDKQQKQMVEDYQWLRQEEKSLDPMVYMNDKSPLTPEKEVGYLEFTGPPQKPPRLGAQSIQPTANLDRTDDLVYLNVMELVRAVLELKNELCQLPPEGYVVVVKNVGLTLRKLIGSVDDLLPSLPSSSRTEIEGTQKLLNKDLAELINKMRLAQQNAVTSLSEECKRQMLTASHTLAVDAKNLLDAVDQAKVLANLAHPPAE

[5] = target: Protein-tyrosine kinase 2-beta (Homo sapiens) (UniProt Q14289); details: at 1 µM
[6] = target: Proto-oncogene tyrosine-protein kinase receptor Ret (Homo sapiens) (UniProt P07949); details: at 0.1 µM
Sequence of Proto-oncogene tyrosine-protein kinase receptor Ret (Homo sapiens) (P07949 whole entry): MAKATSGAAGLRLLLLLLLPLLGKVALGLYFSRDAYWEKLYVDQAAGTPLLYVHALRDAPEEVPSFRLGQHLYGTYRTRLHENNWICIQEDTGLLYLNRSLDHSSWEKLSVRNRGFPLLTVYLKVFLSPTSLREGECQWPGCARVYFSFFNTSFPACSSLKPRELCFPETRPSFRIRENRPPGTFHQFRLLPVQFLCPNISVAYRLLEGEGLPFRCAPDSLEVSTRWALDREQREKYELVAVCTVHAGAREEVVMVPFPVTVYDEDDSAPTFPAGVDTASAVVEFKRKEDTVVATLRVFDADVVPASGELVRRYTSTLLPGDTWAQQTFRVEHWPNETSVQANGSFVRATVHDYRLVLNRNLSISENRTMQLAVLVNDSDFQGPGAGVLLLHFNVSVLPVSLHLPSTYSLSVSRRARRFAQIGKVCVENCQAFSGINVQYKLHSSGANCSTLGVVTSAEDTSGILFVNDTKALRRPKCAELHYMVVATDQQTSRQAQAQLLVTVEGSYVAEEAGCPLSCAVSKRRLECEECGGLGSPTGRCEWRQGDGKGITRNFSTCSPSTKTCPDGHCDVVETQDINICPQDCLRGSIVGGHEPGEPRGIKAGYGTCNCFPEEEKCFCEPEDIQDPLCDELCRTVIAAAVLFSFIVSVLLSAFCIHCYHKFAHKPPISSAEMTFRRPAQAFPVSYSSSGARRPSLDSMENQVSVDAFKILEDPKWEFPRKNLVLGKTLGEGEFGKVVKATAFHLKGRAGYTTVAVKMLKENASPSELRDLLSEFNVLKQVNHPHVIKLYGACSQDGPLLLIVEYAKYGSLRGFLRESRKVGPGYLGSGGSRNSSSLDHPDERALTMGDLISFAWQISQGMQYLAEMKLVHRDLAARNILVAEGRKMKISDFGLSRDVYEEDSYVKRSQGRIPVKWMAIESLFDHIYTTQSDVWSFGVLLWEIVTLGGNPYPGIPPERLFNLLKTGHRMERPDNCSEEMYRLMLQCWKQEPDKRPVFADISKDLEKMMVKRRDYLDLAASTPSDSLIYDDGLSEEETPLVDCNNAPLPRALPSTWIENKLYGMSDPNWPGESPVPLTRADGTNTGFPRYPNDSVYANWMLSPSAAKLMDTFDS

[7] = target: Proto-oncogene tyrosine-protein kinase receptor Ret (Homo sapiens) (UniProt P07949); details: at 1 µM
[8] = system: Proto-oncogene tyrosine-protein kinase receptor Ret (Homo sapiens), P07949 [V804L]; details: at 0.1 µM
Sequence of Proto-oncogene tyrosine-protein kinase receptor Ret (Homo sapiens), P07949 [V804L] (P07949 whole entry V804L): as the sequence (P07949 whole entry) above, with V804L counted along it

[9] = system: Proto-oncogene tyrosine-protein kinase receptor Ret (Homo sapiens), P07949 [V804L]; details: at 1 µM
[10] = system: Proto-oncogene tyrosine-protein kinase receptor Ret (Homo sapiens), P07949 [Y791F]; details: at 0.1 µM
Sequence of Proto-oncogene tyrosine-protein kinase receptor Ret (Homo sapiens), P07949 [Y791F] (P07949 whole entry Y791F): as the sequence (P07949 whole entry) above, with Y791F counted along it

[11] = system: Proto-oncogene tyrosine-protein kinase receptor Ret (Homo sapiens), P07949 [Y791F]; details: at 1 µM
[12] = target: Macrophage-stimulating protein receptor (Homo sapiens) (UniProt Q04912); details: at 0.1 µM
[13] = target: Macrophage-stimulating protein receptor (Homo sapiens) (UniProt Q04912); details: at 1 µM
[14] = target: Proto-oncogene tyrosine-protein kinase ROS (Homo sapiens) (UniProt P08922); details: at 0.1 µM
[15] = target: Proto-oncogene tyrosine-protein kinase ROS (Homo sapiens) (UniProt P08922); details: at 1 µM
[16] = target: Proto-oncogene tyrosine-protein kinase Src (Homo sapiens) (UniProt P12931); details: at 0.1 µM
Sequence of Proto-oncogene tyrosine-protein kinase Src (Homo sapiens) (P12931 2-536 limits assumed): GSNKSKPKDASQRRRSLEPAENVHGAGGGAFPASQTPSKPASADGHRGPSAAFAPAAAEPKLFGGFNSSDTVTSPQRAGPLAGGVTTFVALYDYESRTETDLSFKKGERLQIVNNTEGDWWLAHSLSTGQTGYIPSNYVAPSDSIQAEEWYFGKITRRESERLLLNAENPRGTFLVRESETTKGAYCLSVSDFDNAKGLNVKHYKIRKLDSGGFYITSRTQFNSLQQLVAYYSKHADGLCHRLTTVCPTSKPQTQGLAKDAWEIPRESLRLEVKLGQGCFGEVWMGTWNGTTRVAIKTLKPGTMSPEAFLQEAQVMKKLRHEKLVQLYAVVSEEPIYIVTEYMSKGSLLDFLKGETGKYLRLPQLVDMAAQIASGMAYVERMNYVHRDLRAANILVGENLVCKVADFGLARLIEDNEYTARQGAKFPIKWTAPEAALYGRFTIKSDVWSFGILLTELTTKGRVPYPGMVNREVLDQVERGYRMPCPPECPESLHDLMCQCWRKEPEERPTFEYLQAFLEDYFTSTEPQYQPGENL

[17] = target: Proto-oncogene tyrosine-protein kinase Src (Homo sapiens) (UniProt P12931); details: at 1 µM
[18] = target: Tyrosine-protein kinase Srms (Homo sapiens) (UniProt Q9H3Y6); details: at 0.1 µM
Sequence of Tyrosine-protein kinase Srms (Homo sapiens) (Q9H3Y6 whole entry): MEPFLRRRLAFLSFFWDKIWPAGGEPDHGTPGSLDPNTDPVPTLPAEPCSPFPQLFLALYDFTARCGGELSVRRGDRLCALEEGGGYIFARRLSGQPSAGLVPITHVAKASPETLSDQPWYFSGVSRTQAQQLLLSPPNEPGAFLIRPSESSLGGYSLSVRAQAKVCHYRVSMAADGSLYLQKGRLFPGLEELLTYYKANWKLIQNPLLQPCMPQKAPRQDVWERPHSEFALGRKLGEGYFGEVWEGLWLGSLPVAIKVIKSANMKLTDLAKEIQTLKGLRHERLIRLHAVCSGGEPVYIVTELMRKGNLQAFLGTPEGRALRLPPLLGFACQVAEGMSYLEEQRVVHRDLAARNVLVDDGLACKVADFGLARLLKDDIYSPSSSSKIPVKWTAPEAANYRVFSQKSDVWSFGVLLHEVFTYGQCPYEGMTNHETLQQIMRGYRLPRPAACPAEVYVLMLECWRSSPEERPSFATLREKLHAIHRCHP

[19] = target: Tyrosine-protein kinase Srms (Homo sapiens) (UniProt Q9H3Y6); details: at 1 µM
[20] = target: Tyrosine-protein kinase SYK (Homo sapiens) (UniProt P43405); details: at 0.1 µM;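 further: reported percentages are mean inhibition values for SYK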

Sequence of Platelet-derived growth factor receptor beta (Homo sapiens) (P09619 whole entry): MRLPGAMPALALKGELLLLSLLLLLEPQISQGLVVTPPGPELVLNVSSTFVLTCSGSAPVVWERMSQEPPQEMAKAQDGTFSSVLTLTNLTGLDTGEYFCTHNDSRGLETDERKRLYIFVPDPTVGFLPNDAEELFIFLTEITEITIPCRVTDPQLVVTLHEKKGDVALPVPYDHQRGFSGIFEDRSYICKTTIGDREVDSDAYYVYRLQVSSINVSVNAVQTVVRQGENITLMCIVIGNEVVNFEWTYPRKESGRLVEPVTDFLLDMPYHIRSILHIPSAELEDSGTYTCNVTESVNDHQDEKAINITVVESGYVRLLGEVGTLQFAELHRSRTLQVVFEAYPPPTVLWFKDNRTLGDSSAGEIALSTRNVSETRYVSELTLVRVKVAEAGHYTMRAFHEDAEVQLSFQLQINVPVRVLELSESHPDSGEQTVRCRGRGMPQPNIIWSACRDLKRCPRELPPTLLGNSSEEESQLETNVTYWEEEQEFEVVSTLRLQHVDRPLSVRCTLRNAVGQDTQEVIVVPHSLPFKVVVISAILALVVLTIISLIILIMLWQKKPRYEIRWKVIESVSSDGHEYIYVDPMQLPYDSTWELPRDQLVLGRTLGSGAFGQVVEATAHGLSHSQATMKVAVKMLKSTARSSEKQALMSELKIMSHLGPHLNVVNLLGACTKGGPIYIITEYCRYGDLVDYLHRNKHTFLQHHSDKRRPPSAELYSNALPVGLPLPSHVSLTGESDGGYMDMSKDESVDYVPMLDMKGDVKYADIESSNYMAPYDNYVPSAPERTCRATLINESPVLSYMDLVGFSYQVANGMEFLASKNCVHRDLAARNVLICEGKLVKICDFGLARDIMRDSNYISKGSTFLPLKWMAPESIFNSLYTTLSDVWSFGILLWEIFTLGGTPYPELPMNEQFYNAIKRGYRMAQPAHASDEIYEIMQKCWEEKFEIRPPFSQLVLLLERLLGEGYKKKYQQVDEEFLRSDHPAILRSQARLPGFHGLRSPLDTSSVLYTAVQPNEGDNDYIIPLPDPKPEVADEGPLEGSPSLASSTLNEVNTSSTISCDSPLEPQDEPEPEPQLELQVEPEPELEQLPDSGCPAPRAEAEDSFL
Sequence of Tyrosine-protein kinase FRK (Homo sapiens) (P42685 whole entry): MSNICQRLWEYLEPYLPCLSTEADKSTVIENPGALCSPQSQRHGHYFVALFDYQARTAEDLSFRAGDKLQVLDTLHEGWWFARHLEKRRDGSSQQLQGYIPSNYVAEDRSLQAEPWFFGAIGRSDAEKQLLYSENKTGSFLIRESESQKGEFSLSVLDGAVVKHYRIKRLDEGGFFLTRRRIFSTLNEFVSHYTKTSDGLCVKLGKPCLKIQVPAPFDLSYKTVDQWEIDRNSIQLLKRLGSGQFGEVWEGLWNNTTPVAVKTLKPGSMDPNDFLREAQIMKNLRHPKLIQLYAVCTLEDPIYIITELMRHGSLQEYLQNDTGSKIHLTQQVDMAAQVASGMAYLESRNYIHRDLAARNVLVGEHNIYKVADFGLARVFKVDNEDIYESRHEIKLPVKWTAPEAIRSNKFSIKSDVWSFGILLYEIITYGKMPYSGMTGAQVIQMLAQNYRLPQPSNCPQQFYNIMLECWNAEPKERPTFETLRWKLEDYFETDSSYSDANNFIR

Structure (SMILES) | inhibition [1] | inhibition [2] | inhibition [3] | inhibition [4] | inhibition [5] | inhibition [6] | inhibition [7] | inhibition [8] | inhibition [9] | inhibition [10] | inhibition [11] | inhibition [12] | inhibition [13] | inhibition [14] | inhibition [15] | inhibition [16] | inhibition [17] | inhibition [18] | inhibition [19] | inhibition [20]
NS(=O)(=O)c1ccc(N/C=C2\C(=O)Nc3ccc4ncsc4c32)cc1 | 86.8% | 2.34% | 3.93% | 7.28% | 43.6% | 30.4% | 71.3% | 47.3% | 73.9% | 30.5% | 69% | 7.83% | 39.2% | 6.11% | 17% | 12.2% | 42.9% | -3.95% | -1.72% | -2.47%
CCn1c(-c2nonc2N)nc2c(C#CCN)ncc(OCCCN)c21 | 25.5% | -0.39% | -0.01% | -5.89% | 8.44% | 3.26% | 4.11% | 6.12% | 9.27% | 1.83% | 15.8% | -2.05% | -3.31% | 3.3% | 4.46% | -2.04% | -4.29% | 1.1% | 1.96% | 8.99%
NC(=O)c1sc(-n2cnc3cc(C(F)(F)F)ccc32)cc1OCc1ccccc1Br | 5.82% | 0.62% | -0.62% | 3.52% | -2.94% | 5.91% | 2.23% | 1.83% | 11.6% | 2.29% | 7.07% | 0.35% | -1.59% | 4.23% | 5.52% | 3.37% | 2.02% | 0.27% | 0.76% | 0.79%
CCn1c(-c2nonc2N)nc2c(C#CC(C)(C)O)ncc(OCC3CCNCC3)c21 | 44.6% | 1.13% | 1.21% | 9.34% | 29.7% | 6.89% | 26.3% | 6.2% | 28.5% | 5.3% | 33.5% | 0.01% | 7.68% | 3.89% | 5.45% | -0.03% | 8.65% | 0.75% | 1.57% | 0.62%
Nc1nonc1-c1nc2cnccc2n1C1CCCCC1 | 26.4% | 0.25% | 0.75% | -7.07% | -8.39% | 3.59% | 9.55% | 5.85% | 19.5% | 2.08% | 13.2% | 13.1% | -1.49% | 5.33% | 35.9% | 1.24% | -1.17% | 1.53% | 2.59% | 3.45%
COc1cc2c(cc1Nc1nc(Nc3ccsc3C(N)=O)c3cc[nH]c3n1)N(C(=O)CN(C)C)CCC2 | 33.9% | 1.91% | 8.84% | 77.8% | 95.6% | 11.9% | 14.2% | 2.29% | 13.6% | 1.79% | 7.35% | 2.97% | 11.5% | 82.1% | 82.1% | 8.11% | 6.64% | 5.79% | 3.93% | 10.9%
Fc1ccc(-c2ncn(C3CCNCC3)c2-c2ccnc(Oc3ccccc3)n2)cc1 | 5.68% | 1.48% | 1.29% | 4.92% | 6.66% | 3.19% | 7.03% | 1.33% | 5.85% | 1.85% | 4.13% | – | -0.69% | 2.25% | 4.83% | 1.52% | 2.45% | -0.96% | -0.16% | 2.45%
Cc1cc(-c2ccco2)cc(C)c1/C=C/c1cncc(-c2nn[nH]n2)c1 | 2.67% | -0.44% | -0.05% | 1.24% | 0% | 1.88% | 3.21% | 8.81% | 1.72% | 2.21% | 2.75% | 1.68% | -0.11% | 2.71% | 3.62% | 2.38% | 2.91% | 0.76% | 3.61% | 0.05%
CCn1c(-c2nonc2N)nc2c(C#CC(C)(C)O)ncc(OC[C@@H]3CCCN3)c21 | 47.2% | -0.88% | 0.68% | 1.89% | 23% | 3.87% | 25.2% | 0.45% | 2.53% | 3% | 28.5% | 1.97% | -2.78% | -0.22% | 0.45% | -0.2% | -2.58% | 1.63% | 0.87% | -0.6%
COc1cccc(COc2cc(-n3cnc4ccccc43)sc2C(N)=O)c1 | 8.32% | 0% | 0.01% | -3.42% | -2.02% | 0.11% | 7.33% | 0.81% | 0.07% | 0.47% | 11.6% | -1.15% | 1.23% | 1.62% | 3.74% | -0.77% | -2.52% | -2.46% | -1.46% | -0.33%
NS(=O)(=O)c1ccc(-c2ccc3c(NC(=O)C4CC4)n[nH]c3c2)cc1 | 5.87% | 1.62% | 1.3% | 6.65% | 5.61% | 3% | 8.48% | 2.82% | 4.4% | 3.34% | 5.85% | 5.07% | 8.99% | 1.18% | 2.15% | 1.32% | 4.59% | -2.44% | -0.4% | -0.58%
COc1cc(C=NNc2ncnc3c2cnn3Cc2ccccc2)ccc1O | 26.4% | 0.54% | 1.85% | -6.73% | -1.9% | 7.87% | 46.3% | 1.82% | 11.1% | 7.69% | 28.4% | -1.32% | 12.5% | 2.7% | 16.4% | 31.2% | 76.5% | -0.22% | 4.66% | 4.57%
COc1cccc(-n2ncc3c(N/N=C/c4ccncc4)ncnc32)c1 | 81.2% | 2.72% | 5.75% | 11.5% | 16.5% | 9.73% | 50.3% | 7.23% | 31.1% | 18.4% | 65.9% | 12.4% | 60.9% | 10.2% | 76% | 49.1% | 87.3% | 1.22% | 14.3% | -2.07%
CCn1c(-c2nonc2N)nc2c(C#CC(C)(C)O)nc(O[C@@H](CN)c3ccccc3)cc21 | 79.5% | -0.39% | 0.63% | 27% | 80.1% | 41.7% | 90% | 9.12% | 47.7% | 41.8% | 80.3% | 1.9% | 3.42% | 2.61% | 11.1% | 2.84% | 20.9% | 4.6% | 0.15% | 1.9%
